Values without a mark were called inactive.
Tested on: Vero E6 infected with SARS-CoV-2
Assay: inhibition of SARS-CoV-2 cytopathic effect; higher = more antiviral protection, active = above 15
Settings: 48 h

Row | SMILES | inhibition of SARS-CoV-2 cytopathic effect (1 nM) [%] | inhibition of SARS-CoV-2 cytopathic effect (8.33 nM) [%] | inhibition of SARS-CoV-2 cytopathic effect (100 nM) [%] | inhibition of SARS-CoV-2 cytopathic effect (833.33 nM) [%] | inhibition of SARS-CoV-2 cytopathic effect (10000 nM)
1 | CC(C)N(CCCCOCC(=O)NS(C)(=O)=O)c1cnc(-c2ccccc2)c(-c2ccccc2)n1 [selexipag] | -0.52 | -1.02 | -0.43 | -0.43 | -1.53%
2 | CCN(CC)CCN[C@@H](C(=O)OCCC(C)C)c1ccccc1 [camylofine-chlorhydrate] | -0.61 | -0.68 | -1.25 | 0.17 | -1.1%
3 | Cc1ccc(/C=N/NC(=O)c2ccccc2Oc2ccccc2)o1 | -1.75 | -0.44 | -0.55 | 0.13 | 0.97%
4 | CC1=NN(c2ccc(C)c(C)c2)C(=O)/C1=N\Nc1cccc(-c2cccc(C(=O)O)c2)c1O [eltrombopag] | 2.51 | 2.25 | 2.06 | 0.59 | 0.99%
5 | CCCOc1ccc(C(=O)OCCN(CC)CC)cc1N [proxymetacaine] | 1.69 | 1.71 | 2.25 | 0.25 | 2%
6 | COc1ccc(CCc2nc3cc(-c4c(C)noc4C)ccc3n2C[C@H](C)N2CCOCC2)cc1Cl | 0.67 | 1.61 | 0.26 | -1.13 | 5.31%
7 | O=C(O)c1ccc(NC(=O)[C@H](Cc2ccc(O)cc2)NC(=O)c2ccccc2)cc1 [bentiromide] | -1.4 | 0.94 | -1.51 | -0.68 | 0.39%
8 | COc1ccc(CNC(=O)c2cc(-c3cncc(C)c3)ncc2-c2nccs2)nc1OC | 1.93 | 4.06 | 1.64 | -9.94 | 3.12%
9 | CCCC[C@H]1OC(=O)c2ccccc21 [butylphthalide] | -2.11 | -2.6 | -0.12 | 1.5 | 0.31%
10 | Clc1cccc(Cl)c1NC1=NCCN1 [clonidine] | -0.43 | -2.8 | -3.01 | 0.52 | -5.58%
11 | C/C(=C\c1ccc(C(=O)O)cc1)c1ccc2c(c1)C(C)(C)CCC2(C)C | -0.5 | -1.23 | -2.43 | 0.15 | 3.67%
12 | COc1cc2nc(C3CC3)nc(N3CCN(c4ccccc4OC)CC3)c2cc1OC | -1.86 | -1.01 | -1.01 | 1.94 | -4.17%
13 | O=[N+]([O-])c1ccccc1S(=O)(=O)NCC1CCC(CNC[C@H]2CCc3ccccc3C2)CC1 (stereo not given in full) | 0.09 | 1.35 | -1.44 | -4.04 | 42.4% (active)
14 | O=C(O)Cc1sc(-c2ccccc2)nc1-c1ccc(Cl)cc1 [fentiazac] | -0.18 | -2.64 | -1.78 | 0.61 | 1.91%
15 | CN[C@H](CC(C)C)C(=O)N[C@H]1C(=O)N[C@@H](CC(N)=O)C(=O)N[C@H]2C(=O)N[C@H]3C(=O)N[C@H](C(=O)N[C@H](C(=O)O)c4cc(O)cc(O)c4-c4cc3ccc4O)[C@H](O)c3ccc(c(Cl)c3)Oc3cc2cc(c3O[C@@H]2O[C@H](CO)[C@@H](O)[C@H](O)[C@H]2O[C@H]2C[C@](C)(N)[C@H](O)[C@H](C)O2)Oc2ccc(cc2Cl)[C@H]1O | 0.55 | 1.31 | -0.56 | 3.7 | 0.87%
16 | O=C(O)c1ccc2cc(-c3ccc(O)c(C45CC6CC(CC(C6)C4)C5)c3)ccc2c1 | 1.24 | 1.61 | -0.4 | -2.65 | -7.34%
17 | N[C@H]1CC[C@H](N[C@@H]2C[C@H]2c2ccccc2)CC1 | -0.96 | 2.24 | 1.16 | 1.11 | 1.79%
18 | CCOC(=O)c1ncc2[nH]c3cccc(OC(C)C)c3c2c1C | 2.48 | -1.73 | 3.11 | 5.05 | 7.71%
19 | C[C@]1(Cn2ccnn2)[C@H](C(=O)O)N2C(=O)C[C@H]2S1(=O)=O [tazobactam] | 0.92 | -1.48 | 2.92 | 0.65 | 2.47%
20 | Oc1c(I)cc(I)c2cccnc12 [iodoquinol] | -0.28 | 2.09 | -1.12 | 1.46 | 0.59%

Row | SMILES | inhibition of SARS-CoV-2 cytopathic effect (1 nM) [%] | inhibition of SARS-CoV-2 cytopathic effect (8.33 nM) [%] | inhibition of SARS-CoV-2 cytopathic effect (100 nM) [%] | inhibition of SARS-CoV-2 cytopathic effect (833.33 nM) [%] | inhibition of SARS-CoV-2 cytopathic effect (10000 nM)
21 | CC(=O)OCC1=C(C(=O)O)N2C(=O)[C@@H](NC(=O)CS/C(=N/C(C)C)NC(C)C)[C@H]2SC1 [cefathiamidine] | -0.52 | -0.04 | 1.14 | 0.34 | 0.26%
22 | S=C(S)N1CCCC1 [pyrrolidine-dithiocarbamate] | 2.71 | 4.55 | 4.28 | 12.7 | 24.8% (active)
23 | CCn1nc(C)c2c1C(c1ccccc1)=NCC(=O)N2 [ripazepam] | -1.39 | 0.91 | 0.56 | -0.98 | -3.15%
24 | O=C(O)C(O)Cc1ccc(O)c(O)c1 (stereo not given) [sodium-danshensu] | 1.07 | -0.48 | 2.17 | -0.61 | -1.7%
25 | CCN(CC)CCOC(=O)c1ccc(N)cc1 [procaine] | -1.32 | -0.89 | -0.82 | -1.72 | -0.17%
26 | CN(C)CC(c1ccc(O)cc1)C1(O)CCCCC1 (stereo not given) [desvenlafaxine] | 1.5 | 3.55 | 4.53 | 1.89 | 0.99%
27 | Nc1ncnc2c1c(-c1ccc(Oc3ccccc3)cc1)nn2C1CCCC1 | 3.63 | 1.32 | 0.15 | -0.21 | -13.6%
28 | CCN(C(=O)c1c(O)c2c(Cl)cccc2n(C)c1=O)c1ccccc1 [laquinimod] | 1.55 | -0.45 | 0.71 | -5.3 | -6.25%
29 | CCCC(=O)Nc1ccc(OCC(O)CNC(C)C)c(C(C)=O)c1 (stereo not given) [acebutolol] | 4.4 | 2.88 | 3.43 | -2.09 | 3.92%
30 | Cn1cc(-c2ccc(S(=O)(=O)n3ccc(/C=C/C(=O)Nc4ccccc4N)c3)cc2)cn1 | -0.95 | 1.05 | -0.51 | -4.65 | -1.31%
31 | Nc1ncnc2c1ncn2[C@@H]1O[C@@H]2COP(=O)(O)O[C@H]2[C@H]1O [cyclic-AMP] | 3.59 | -0.53 | -1.76 | -5.14 | 0.34%
32 | NCCCC[C@H](NC(=O)[C@@H]1CCCN1C(=O)[C@@H]1CSSC[C@H](N)C(=O)N[C@@H](Cc2ccc(O)cc2)C(=O)N[C@@H](Cc2ccccc2)C(=O)N[C@@H](CCC(N)=O)C(=O)N[C@@H](CC(N)=O)C(=O)N1)C(=O)NCC(N)=O [lypressin] | 0.07 | 1.59 | 3.33 | 1.65 | 0.67%
33 | c1cc(CN2CCCNCCNCCCNCC2)ccc1CN1CCCNCCNCCCNCC1 [plerixafor] | -2.23 | -1.5 | 0.88 | 0.29 | 1.12%
34 | CCCCCCCCCCCC(=O)N(CCO)CCO [lauric-diethanolamide] | 1.82 | 1.8 | -1.44 | 1.01 | -2.1%
35 | CCN(CCO)CCCC(C)Nc1ccnc2cc(Cl)ccc12 (stereo not given) [hydroxychloroquine] | -0.29 | 2.78 | -0.76 | 0 | -0.85%
36 | O=C(O)/C=C\c1c[nH]cn1 [cis-Urocanic acid] | 0.865 | -1.24 | -1.15 | -0.955 | 1.12%
37 | C/C(=C\C(N)C(=O)O)CP(=O)(O)O (stereo not given) | -2.33 | -2.58 | 0.17 | 5.33 | -3.57%
38 | CC(C)NC[C@@H](O)COc1ccccc1-n1cccc1 (racemic) [isamoltane] | 1.05 | -0.83 | 1.76 | 1.65 | -0.73%
39 | O=c1n(CCCN2CCN(c3cccc(Cl)c3)CC2)nc2ccccn12 [trazodone] | 0.53 | 4.07 | 0.98 | -1.12 | -0.82%
